Results published in PubChem BioAssay (NCATS).
Inconclusive results are not listed. Values without a mark were called inactive. The call rests on the fitted dose curve; in most records, active means well fitted cell-killing curve with a large enough effect; inconclusive means small, poorly fitted or top-dose-only effect, or effect the other way; inactive means flat fitted curve, though single readings scatter.

Tested on: Tov-21-G
Assay: Primary qHTS to identify gynecologic anti-cancer compounds using libraries of approved drugs and bioactive compounds (AID 1345084); further: nearly all actives have a fitted effect of over 55% in size
Details: Gynecologic cancer cell panel viability, ATPlite luminescence, 48 h; series mostly up to 57.5 µM; activity change, negative = cytotoxicity: at the top concentration
Procedure, shortened: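 Measured: luminescence after ATPlite addition (15 min, RT). Exposure: 48 h, 37 C, 5% CO2.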
On the % scale 0 is the no-effect control and ±100 the full control effect.

SMILES	activity change, negative = cytotoxicity
CC(=O)N1CCN([C@H]2CCN(C(=O)N(C)[C@H](C)c3cc(C(F)(F)F)cc(C(F)(F)F)c3)[C@@H](c3ccc(F)cc3C)C2)CC1	-0.358%
Nc1ccc(N)c([N+](=O)[O-])c1	-8.12% [at 116 µM]
Fc1ccccc1CNCc1ccc(-c2ccnc3[nH]ccc23)cc1	-1.53%
CCCCc1nc(C)c(CC(=S)N(C)C)c(=O)n1Cc1ccc(-c2ccccc2-c2nn[nH]n2)cc1	1.87%
Clc1ccccc1CNCC1CCC(CNCc2ccccc2Cl)CC1 (stereo not drawn)	-18.2%
CC[C@H]1OC(=O)[C@H](C)[C@@H](O[C@H]2C[C@@](C)(OC)[C@@H](O)[C@H](C)O2)[C@H](C)[C@@H](O[C@@H]2O[C@H](C)C[C@H](N(C)C)[C@H]2O)[C@](C)(O)C[C@@H](C)/C(=N/OCOCCOC)[C@H](C)[C@@H](O)[C@]1(C)O	6.46%
C[C@@H](CN1CCC(n2c(=O)[nH]c3cc(Cl)ccc32)CC1)NC(=O)c1ccc2ccccc2c1	4.05%
CC1=CC(=O)[C@@]2(C(C)C)C[C@@H]12	16.6%
C=C1C(=O)O[C@@H]2/C=C(/C)CC3C=C(C[C@H](OC(=O)/C(C)=C\C)[C@@H]12)C(=O)O3 (stereo partly drawn)	-23.3% [at 38.5 µM]
COc1ccc2c(c1)CN(C(=O)CCN1CCC(Cc3ccccc3)CC1)CCS2	-8.67% [at 25.3 µM]
COc1ccc(-c2nc(-c3cc(C(F)(F)F)cc(C(F)(F)F)c3)n(Cc3ccc(C(N)=O)cc3)c2-c2ccc(OC)cc2)cc1	19.6%
CNc1cc(OC)c(C(=O)N[C@@H]2CCN(Cc3ccccc3)[C@@H]2C)cc1Cl	2.95%
CCOC(=O)CCC(=O)O[C@H]1[C@H](O[C@@H]2[C@@H](C)[C@H](O[C@H]3C[C@@](C)(OC)[C@@H](O)[C@H](C)O3)[C@@H](C)C(=O)O[C@H](CC)[C@@](C)(O)[C@H](O)[C@@H](C)C(=O)[C@H](C)CC2(C)O)O[C@H](C)C[C@@H]1N(C)C (stereo partly drawn)	14.7%
